Screening results as filed in PubChem BioAssay.
Most compounds without a hit are left out; they make up all but 1.8% or so of the library.
S1P2 blocker = human S1P2 receptor antagonists, primary screen, cell-based | cell-based S1P2 antagonist assay, inhibition at 5 uM | inhibition, % at 5 µM | 97,000 compounds, 0.21% hits; in the data active = inhibition above about 45%;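 also: CRE beta-lactamase reporter cells expressing human S1P2 stimulated with S1P; 0% = agonist at EC80 alone and 100% = agonist plus reference antagonist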
MRP-1 activ = H69AR viability gain despite doxorubicin, primary screen, MRP-1 activator project, H69AR cells, CellTiter-Glo | viability rescue | viability increase, % at 10 µM | 140,000 compounds, 0.61% hits | AID 799, 2007;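 active = viability gain under doxorubicin at or above a set limit, the compound median plus 3 SD, cut at about 4.7% in these data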;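 also: MRP-1 overexpressing cells given doxorubicin 25 µM after compound pretreatment; 18-22 h compound pretreatment then 72 h with doxorubicin before readout; 0% = doxorubicin-only wells and 100% = vehicle-treated cells without doxorubicin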
GALR2 antag = GALR2 antagonists in receptor-expressing cells, primary screen; antagonist mode; AID 828, 2007; inhibition, % at 4 µM; 140,000 compounds, 0.39% hits; Galanin receptor type 2 (Homo sapiens), O43603; in the data active = inhibition above about 27%;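 also: cells stimulated with galanin 1-16 at roughly its EC80; 0% = agonist challenge control and 100% = basal control without agonist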
Target sequence (O43603 whole entry, looked up): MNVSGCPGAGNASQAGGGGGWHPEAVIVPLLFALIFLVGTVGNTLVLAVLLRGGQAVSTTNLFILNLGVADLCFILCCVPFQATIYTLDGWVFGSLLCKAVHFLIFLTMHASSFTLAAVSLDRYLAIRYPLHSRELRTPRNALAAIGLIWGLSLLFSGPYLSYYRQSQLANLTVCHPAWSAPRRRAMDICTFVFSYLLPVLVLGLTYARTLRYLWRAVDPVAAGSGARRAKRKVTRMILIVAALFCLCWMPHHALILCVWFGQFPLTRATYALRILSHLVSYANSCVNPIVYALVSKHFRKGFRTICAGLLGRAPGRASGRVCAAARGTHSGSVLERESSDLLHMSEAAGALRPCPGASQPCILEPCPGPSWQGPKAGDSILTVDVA
S1P2 ag = S1P2 receptor agonists, primary screen, cell-based. Sphingosine 1-phosphate receptor 2 (Homo sapiens), O95136. S1P2-expressing cell line, agonist reporter read-out. activation, % at 4.5 µM. 97,000 compounds, 0.46% hits. AID 729, 2007; in the data active = activation above about 16%;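 also: 0% = vehicle low control and 100% = maximal reference agonist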
GALR2 agonist = GALR2 receptor agonists, primary screen, cell-based. Galanin receptor type 2 (Homo sapiens), O43603. GALR2-expressing cells, agonist activation read-out. activation, % (test concentration not listed). 140,000 compounds, 0.48% hits. AID 803, 2007; in the data active = activation above about 5%, passing the limit was not always enough;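 also: 0% = vehicle buffer wells and 100% = reference agonist at full effect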
MRP reversal = reversal of MRP1-mediated doxorubicin resistance, primary screen, H69AR cells, doxorubicin co-treatment; H69AR cells + 2 uM doxorubicin, CellTiter-Glo, 72 h; differential viability (reversal), % at 10 µM; 85,000 compounds, 0.04% hits;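 active = viability drop by adding the cancer drug above about 55%, with treated viability meeting a 40% cutoff, limit read from the data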;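 also: viability without doxorubicin minus viability with 2 µM doxorubicin for each compound; larger differential means the compound sensitizes cells more to doxorubicin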
An asterisk follows results filed as active; . = no result shown.

SMILES	S1P2 blocker	MRP-1 activ	GALR2 antag	S1P2 ag	GALR2 agonist	MRP reversal
COc1ccc(Cn2c(O)c(C=Nc3ccc(OC)cc3)c3ccccc3c2=O)cc1	.	6.4*	-13	.	0	.
CCCCCCC1CC(CSc2ncn[nH]2)OC1=O (stereo not given)	9	7.2*	1	-5	-1	1
Cc1sc2nc(C3CC3)nc(N3CCN(S(=O)(=O)c4ccc(F)cc4)CC3)c2c1C	-8	6.6*	-16	-5	0	-21
CC(=O)Nc1ccc(Nc2ncnc3c2cnn3-c2cccc(C)c2)cc1	-7	0	3	-7	-1	.
CCc1nnc(NC(=O)C(C)C)s1	-33	-2	-12	-3	0	-6
CC1(CC(=O)O)C(=O)N=C2C=CC=CN21 (stereo not given)	4	-1	-4	-5	-1	8
C=CCn1c(N)c(C(=O)Nc2ccccc2)c2nc3ccccc3nc21	.	-1	-9	.	8.1*	-17
CC(/C=N/N1CCN(c2ccccc2)CC1)=C\c1ccccc1	-3	-1	-4	-5	-1	.
COCCNC(=O)CCCn1c(=O)c2ccccc2n(CC(=O)NCCC2=CCCCC2)c1=O	26	-1	-17	-2	0	21
O=[N+]([O-])c1ccc(O)c(N=Cc2sc3ccccc3c2O)c1	.	5.5*	-1	.	-1	.
Cc1cc(=O)oc2c1ccc1oc(/C(=N/O)c3ccccc3)c(C)c12	-22	10*	3	3	-2	-10
O=c1oc2c(CN3CCOCC3)c(O)ccc2c2c1CCCC2	.	0	-1	.	5.0*	.
C[C@]12C=CC(=O)C=C1CC[C@H]1[C@@H]3C[C@@H](O)[C@](O)(C(=O)CO)[C@@]3(C)C[C@H](O)[C@@]12F	.	5.2*	-10	.	0	.
O=C(C1=NN(c2ccccc2)C2C(=O)N(c3ccccc3)C(=O)C12)c1ccccc1 (stereo not given)	.	-1	19	.	-2	.
N#Cc1c(-c2ccco2)nc(SCC(=O)Nc2ccc(S(N)(=O)=O)cc2)[nH]c1=O	-5	3	4	-2	-4	.
COc1ccc(C2=NOC(C(=O)Nc3ccc(C(C)=O)cc3)C2)cc1OC (stereo not given)	15	1	11	-5	-1	24
CC(CCc1ccccc1)NC(=O)CSc1nc(N)cc(N)n1 (stereo not given)	20	-1	-4	-8	-1	27
CCOC(=O)CCCCC(=O)c1[nH]c(=O)[nH]c1CSc1nc(-c2ccccc2)c(C#N)c(=O)[nH]1	7	6.4*	5	-6	1	3
[N-]=[N+]=CC(=O)CC(c1ccccc1)N1C(=O)c2ccccc2C1=O (stereo not given)	8	1	-6	-8	-4	-13
C=CCC(Nc1ccccc1)C12C=CC(O1)C(C(=O)OC)=C2C(=O)OC (stereo not given)	65*	-7	8	-3	0	0
COc1ccc(-c2nc(C#N)c(N3CCCCCC3)o2)cc1OC	-18	2	-12	-4	0	-10
CCn1cc(C(=O)Nc2ccc3c(c2)OCCO3)c2cc(OC)c(OC)cc2c1=O	1	-4	-7	29*	-2	11
CCOC(=O)N/N=C(\C)c1ccccc1OC(F)F	.	-3	-2	.	-2	.
CCn1c(SCc2ccc(Cl)cc2)nc2nc3c(cc2c1=O)CCCC3	.	5.4*	-4	.	-1	.
O=C(CSCc1ccc(Cl)cc1)N/N=C/c1ccccc1	-3	4.8*	4	-4	-2	.
SMILES	S1P2 blocker	MRP-1 activ	GALR2 antag	S1P2 ag	GALR2 agonist	MRP reversal
COc1cccc(Nc2nc3ccccc3nc2-n2nc(C)cc2C)c1	-48	5.6*	-1	38*	23*	-2
Cc1[nH]n(-c2nc(-c3cccc([N+](=O)[O-])c3)cs2)c(=O)c1C	.	2	-4	.	0	.
C=CCn1c(N)cc(=O)nc1SCC(=O)N1CCN(c2ccc(F)cc2)CC1	-14	0	12	-2	-2	-2
Nc1nc2nc(-c3ccc(OCc4ccccc4)cc3)cc(C(F)(F)F)n2n1	-70	-1	2	33*	5	-9
O=C(NCCOc1ccccc1)c1cc2ccccc2o1	4	0	-1	-3	-3	9
CCOc1ccccc1NC1=C(Cl)C(=O)N(c2ccccc2)C1=O	.	-1	2	.	-1	.
N#Cc1cc2c(nc1SCc1ccc(Cl)cc1)CCCC2	-1	6.8*	4	-2	-2	7
CCN(CC)c1ccc2c(C)c(CN3CCOCC3)c(=O)oc2c1	-20	-1	-1	26*	6.2*	14
CCOC(=O)C1CCCN(C(=S)Nc2cccc(Cl)c2)C1 (stereo not given)	.	2	9	.	-1	.
O=C(NCC1(c2ccccc2)CCCC1)C(=O)N1CCOCC1	-14	0	12	75*	-1	11
CC(C)C(NC(=O)c1ccccc1)c1nnc(SCC(=O)Nc2nccs2)n1C (stereo not given)	7	-2	-6	-5	-1	4
N#C/C(=N\Nc1ccccc1)C(=N)N1CCOCC1	.	6.8*	4	.	0	.
Cc1cc(C)n(-c2nc3ccccc3nc2Nc2ccc3c(c2)OCO3)n1	.	4	4	.	0	10
COCCCn1c(N)c(-c2nc3ccccc3n2C)c2nc3ccccc3nc21	30	-1	23	-10	-2	-13
O=C(Cc1c[nH]c2ccccc12)Nc1nc2ccccc2[nH]1	10	-4	18	609*	-2	-8
O=C1C2C3C=CC(C3)C2C(=O)N1/N=C/c1cn(Cc2ccccc2)c2ccccc12 (stereo not given)	4	-1	0	-1	-1	.
CN(C)S(=O)(=O)c1cccc(NC(=O)COC(=O)CCSc2ccc(Cl)cc2)c1	.	-1	6	.	0	.
COCCn1c(SCC(=O)Nc2nc3ccccc3s2)nnc1-c1ccoc1C	-19	-4	6	16*	-2	-5
CCOC(=O)Cc1cc(-c2ccc(F)cc2)nc2ccc3ccccc3c12	.	-2	-1	.	0	.
Cc1ccc(CSc2nnc(-c3ccncc3)n2CC2CCCO2)cc1 (stereo not given)	-3	-3	15	-8	-2	-8
N#Cc1c(-c2ccco2)nc(SCc2ccc(F)cc2)[nH]c1=O	5	2	-6	-1	-1	-11
Cc1cccc(Cc2cnc(NC(=O)CN3C(=O)/C(=C/c4ccccc4)SC3=S)s2)c1	23	5.6*	4	-9	-5	.
Cc1ccc(OCCN2CCN(C(=O)CCC(=O)Nc3nnc(C)s3)CC2)cc1	-3	7.8*	11	-6	0	8
OCc1nn2c(c1Br)NC(c1ccccc1)CC2C(F)(F)F (stereo not given)	-6	-4	-4	-7	-1	12
CC(C)CN(CC(C)C)c1nc(N)c(C#N)c(CC#N)c1C#N	-28	-3	-3	-3	6.3*	.
Cc1cc(N/N=C/c2cccc(Cl)c2)nc(NCc2ccccc2)n1	.	3	-3	.	-1	.
Cc1ccc(C2CC(=O)Oc3cc(O)ccc32)cc1 (stereo not given)	.	-1	0	.	-1	.
